An excerpt weighted towards active compounds, which were near 4.9% of everything screened.
NALP3 yeast inh: inhibitors of NALP3 inflammasome in yeast. inhibition, % at 10 µM. 0.39% of 330,000 active. AID 2825. Yeast reconstituted NLRP3/ASC/caspase-1, beta-gal luminescence, 24 h;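 active means inhibition of 50% or more; inactive means inhibition below 50%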;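 further: plate controls were induced DMSO wells for no effect and uninduced yeast grown without galactose for full effect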
NALP1 yeast inh: blocks the NALP1 inflammasome reconstituted in yeast; S. cerevisiae NALP1/ASC/caspase-1 growth, X-gal OD620, 72 h; inhibition, % at 10 µM; 0.61% of 280,000 active; in the data active means inhibition mostly above about 24%, no sharp cut-off; inactive means mostly below about 32%
tim23-1 inh: inhibits growth of tim23-1 mutant yeast; S. cerevisiae tim23-1 growth, BacTiter-Glo luminescence, 24 h; inhibition, % at 20 µM; 1.3% of 330,000 active; AID 463212;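 active means growth inhibition of the mutant yeast at or above 50%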;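 further: temperature-sensitive mutant grown at 25 °C; plate controls were DMSO-treated mutant yeast for no effect and medium wells lacking yeast for full effect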
tim10-1 inh: growth inhibitors of tim10-1 mutant yeast | S. cerevisiae tim10-1 ts strain growth, BacTiter-Glo, 24 h | inhibition, % at 20 µM | 2.2% of 330,000 active;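 active means inhibition of at least 40%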;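 further: mutant grown at 25 °C; 0% = DMSO wells with yeast and 100% = wells holding no yeast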
SKKanGAS inh: blocks kanamycin growth of S. pyogenes SKKanGAS strain; BacTiter-Glo, 6 h; inhibition, % at 7.5 µM; 1.3% of 300,000 active; AID 1662;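 active means mean replicate score, as percent of positive control median, at least 50; inconclusive means mean below 50 but one replicate at or above 50; inactive means mean and every replicate below 50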;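 further: strain carries kanamycin resistance gene driven by streptokinase promoter and grows in 40 µg/ml kanamycin; loss of luminescence reflects streptokinase promoter inhibition or plain growth inhibition; 0% = median of DMSO wells and 100% = positive control at its reference dose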
TIM10 inh: inhibits growth of TIM10 yeast strain; S. cerevisiae TIM10 strain growth, BacTiter-Glo luminescence, 24 h; inhibition, % at 10 µM; 1.4% of 330,000 active; AID 463195;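 active means inhibition of 40% or more at the single tested concentration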;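 further: wild-type TIM10 isogenic control strain grown at permissive 25 °C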
The depositor's hits bear a star; ? = inconclusive; / = no result shown.

SMILES	NALP3 yeast inh	NALP1 yeast inh	tim23-1 inh	tim10-1 inh	SKKanGAS inh	TIM10 inh
COc1cc(/C=N/NC(=O)C23CC4CC(CC(C4)C2)C3)cc(Br)c1O	5	-1	16	-5	8	1
O=C(NNC1=C(C(=O)C(F)(F)F)CCC1)c1cccc(Cl)c1	5	-9	-6	-40	96*	-75
CSc1nn(-c2ccc(C(=O)OC(C(=O)NC(N)=O)C(C)C)cc2)c(=S)s1 (stereo unspecified)	14	38*	5	6	-5	-9
Cc1cc(C)n2nc(SCc3ccc(F)cc3Cl)nc2n1	27	10	37	2	0	15
O=C(COc1ccccc1-c1ccccc1)N/N=C/c1ccc2ccccc2c1	/	16	/	/	88*	/
COc1ccc(NS(=O)(=O)c2cccc(C(=O)OCC(=O)NC3CC3)c2)cc1	7	-1	9	10	-1	5
CCC(=O)Nc1ccc(N2CCCCC2)cc1	7	40*	20	6	3	10
CC(=O)OCCNc1cc(Sc2nc3ccccc3[nH]2)c2nonc2c1[N+](=O)[O-]	/	35	/	/	53*	/
O=C(NNC(=S)NC(=O)c1ccco1)c1ccc(F)cc1	-3	1	-47	-2	83*	8
Cc1nn(-c2ccccc2)c2c1C(c1ccc(O)c(O)c1)N1C(=N2)C(Nc2ccccc2)=Nc2ccccc21 (stereo unspecified)	7	-14	35	36	88*	32
COc1ccc(C(=O)NNC(=S)NC(=O)c2ccco2)cc1	26	7	-21	5	81*	18
COc1cc(NC(C)CCCN)c2ncccc2c1Oc1ccccc1 (stereo unspecified)	4	58*	7	19	4	9
Cc1ccc(NC(=O)c2ccc3ncsc3c2)cc1S(=O)(=O)N(C)C	2	/	25	4	-1	13
O=C(COC(=O)c1ccccc1O)NCc1ccc2c(c1)OCO2	-3	/	11	21	/	1
CCOc1ccc(/C(O)=C2/C(=O)C(=O)N(c3ccccn3)C2c2ccc(Cl)cc2)c(C)c1 (stereo unspecified)	/	1	/	/	64*	/
CCN(CC)S(=O)(=O)c1cnccc1N1CCN(c2cccc(Cl)c2)CC1	11	54*	38	34	1	35
COc1ccc(OC)c(S(=O)(=O)CC(=O)c2cc3ccc(OC)cc3oc2=O)c1	10	22	38	30	10	9
Cc1ccc(-c2cc(C(F)F)nc(N3CCC(C)CC3)n2)cc1	-5	27	-15	6	63*	-34
COc1cccc(NC(=O)[C@H](CC(C)C)NC(=O)N2CCn3c2nc2ccccc23)c1	14	-1	24	17	4	11
COc1ccc2nc(Sc3c([N+](=O)[O-])nc(C)n3Cc3ccccc3)[nH]c2c1	-5	-8	32	33	-7	33
CCOC(=O)c1[nH]c2ccc(F)cc2c1NC(=O)C(C)N1CCc2cc(OC)c(OC)cc2C1 (stereo unspecified)	-8	31*	13	27	8	24
O=C1CN(C(=O)/C=C/c2ccc(Br)cc2)CCN1	/	15	/	/	0	/
Cc1cccc(N2CCN(S(=O)(=O)c3ccc(-c4ccc(=O)[nH]n4)o3)CC2)c1C	8	4	-1	-4	-14	5
Cc1ccc(Cn2c(O)c(N=NC(=S)Nc3ccccc3F)c3ccccc32)cc1	17	3	-7	14	61*	7
COc1cc2oc3ccc(C#Cc4ccc(N)cc4)cc3c(=O)c2cc1OC	/	/	/	/	78*	/
SMILES	NALP3 yeast inh	NALP1 yeast inh	tim23-1 inh	tim10-1 inh	SKKanGAS inh	TIM10 inh
CCOC(=O)C(=Cc1ccc(OCc2ccc([N+](=O)[O-])cc2)c(OC)c1)C(=O)OCC	6	35	14	14	-1	31
O=C(NCCCN1CCOCC1)c1cc(Cl)ccc1OCc1ccccc1	26	9	7	11	7	-1
CC(c1ccon1)N(C)Cc1cn(Cc2ccccc2)nc1-c1ccc2c(c1)OCO2 (stereo unspecified)	6	5	27	28	1	23
CCOc1nc2cnccc2n(CC(=O)Nc2c(C)cccc2CC)c1=O	10	4	-2	-3	16	12
CN(C)c1ccc(NS(=O)(=O)c2ccc(-c3csnn3)cc2)cc1	20	43*	12	25	-2	16
S=C1NC(C23CC4CC(CC(C4)C2)C3)=CC(c2ccc3c(c2)OCO3)N1 (stereo unspecified)	18	17	5	22	58*	30
COc1cc(OC)cc(-c2c(C#Cc3ccsc3)c3cc(-c4cccc5[nH]ccc45)ccc3n2C)c1	0	/	3	10	/	1
CCCc1nnc(NC(=O)c2c(O)c3cccc4c3n(c2=O)CCC4)s1	-4	0	-22	-8	87*	4
CCCn1c(COc2ccc(C(=O)O)cc2)nc2ccccc21	27	43*	-5	-26	-5	-5
COc1ccc(N=Cc2ccc[nH]2)cc1	7	36*	2	-2	2	-5
Cc1ccccc1Cc1c(C)nc2c(C(=O)N3CCN(Cc4ccc5c(c4)OCO5)CC3)cnn2c1C	11	/	31	22	-4	23
O=C(Cn1c(-c2ccccc2)noc1=O)Nc1ccc(S(=O)(=O)N2CCOCC2)cc1	5	23	2	8	-1	3
CCOC(=O)C[C@H]1c2ccccc2S(=O)(=O)N1c1ccccc1	2	/	15	2	12	5
Cc1cccnc1NC(=O)Nc1ccc(F)cc1	27	28*	5	27	-2	4
CC(C)c1ccc2[nH]c3c(c2c1)CCC/C3=N\NC(=O)c1ccncc1	9	18	30	-23	60*	29
CC1CCN(c2nc(-c3ccccc3)cc(C(F)(F)F)n2)CC1	23	0	15	15	?	0
COc1cnc(-c2ccccn2)nc1Oc1ccccc1	12	21*	-8	-5	57*	-38
Cc1cc(=O)oc2cc(OCC(=O)N3CCOCC3)c(Cl)cc12	-5	/	11	1	/	12
CCn1c(=O)c(C(C)=O)c(O)c2ccccc21	-6	-6	29	-8	0	18
CN(C)C=Nc1ccc2nc3c(cc2c1)[nH]c1ccccc13	24	14	23	-9	5	19
CC(=O)Nc1sc(NC(=O)c2ccc([N+](=O)[O-])cc2)nc1-c1cccs1	3	9	-4	-8	56*	16
CC(Oc1ccc(Cl)cc1)C(=O)NNC(=S)NC(=O)c1ccco1 (stereo unspecified)	36	33	16	-4	92*	-11
CC(C)Cn1c2c(c(O)c(C(=O)Nc3ccc(F)cc3)c1=O)CCCC2	23	20	12	22	15	-2
Cc1ccc(CN2CCN(Cc3cnc(N4CCOCC4)s3)CC2CCO)o1 (stereo unspecified)	-13	26*	0	8	-12	17

Screening data (PubChem)
